# Assay results from PubChem BioAssay (NCATS).
# Where “and” joins values, the source holds several entries; their conditions need not be identical. Identical values can stand only once. Inconclusive results are not listed. Entries that show only a call come without a potency. Calls of active or inactive are those of the source. Calls follow the shape of the full dose curve.
# Tests used:
# [1] = Primary qHTS for Huh7 cytotoxicity: counterscreen for inhibitors of MERS-S pseudotyped particle cell entry (AID 1479147); conditions: outcome: dose series up to 57.1 µM unless noted
# [2] = Primary qHTS for inhibitors of MERS-S pseudo-typed particle cell entry (AID 1479149); conditions: outcome: dose series up to 57.1 µM unless noted; also: nearly all actives have a fitted effect of over 60% in size
# [3] = Primary qHTS for Vero E6 cytotoxicity: counterscreen for inhibitors of SARS-S pseudo-typed particle cell entry (AID 1479150); conditions: outcome: dose series up to 57.1 µM unless noted
# [4] = Cytotoxicity counterscreen for inhibitors of SARS-CoV-2 cell entry (AID 1645845); conditions: outcome: dose series up to 57.1 µM unless noted; also: nearly all actives have a fitted effect of over 50% in size
# Summary of the method: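 48 h compound treatment (after 1 h preincubation), HEK293-ACE2 cells, 37 C/5% CO2; ATP luminescence endpoint; normalized to cell wells and media blanks.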
# [5] = Primary qHTS to identify inhibitors of SARS-CoV-2 cell entry (AID 1645846); conditions: SARS-CoV-2 pseudovirus cell entry assay, luminescence; activity change, negative = inhibition: at 57.1 µM (top of the series) unless noted; also: nearly all actives have a fitted effect of over 45% in size; also: potency is read from the fitted curve at half-maximal effect
# Summary of the method: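 HEK293 cells stably expressing human ACE2, pre-treated 1 h with compound, then infected with MLV particles pseudotyped with Wuhan-Hu-1 spike (C-terminal 19-aa truncation). Luciferase luminescence after 48 h at 37 °C, normalised to spike PP and bald PP.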
structure (smiles),measurement,setting,value
Cc1c(Cl)c(C)[n+]([O-])c(Cl)c1-c1noc(-c2cc(O)c(O)c([N+](=O)[O-])c2)n1,Potency,[1],inactive
same,Potency,[2],inactive
same,Potency,[3],inactive
same,Potency,[4],inactive
same,Potency,[5],14.1 µM (active)
CC(C)(S)[C@H](N)C(=O)O,outcome,[1],inactive [at 5.34 µM]
same,outcome,[2],inactive [at 5.34 µM]
same,"activity change, negative = cytotoxicity",[3],0.739% [at 5.34 µM] (inactive)
same,outcome,[4],inactive [at 5.25 µM]
same,"activity change, negative = inhibition",[5],-28.5% [at 5.25 µM]
Cc1oc(-c2ccccc2)nc1CCOc1ccc(CC2C(=O)NOC2=O)cc1 (stereo not given),Potency,[1],inactive
same,Potency,[2],inactive
same,Potency,[3],inactive
same,Potency,[4],inactive
same,"activity change, negative = inhibition",[5],-23.4%
CCN(CC)CCOc1ccc2nc(N(C)C)sc2c1,Potency,[1],inactive
same,Potency,[2],inactive
same,Potency,[3],inactive
same,Potency,[4],inactive
same,"activity change, negative = inhibition",[5],-8.36% [at 114 µM]
Cc1nccn1CCC(C(N)=O)(c1ccccc1)c1ccccc1,Potency,[1],inactive
same,Potency,[2],inactive
same,Potency,[3],inactive
same,Potency,[4],inactive
same,"activity change, negative = inhibition",[5],-25.4%
C[C@]12C=CC(=O)C=C1CC[C@@H]1[C@@H]2[C@@H](O)C[C@@]2(C)[C@H]1CC[C@]2(O)C(=O)COP(=O)(O)O,"activity change, negative = cytotoxicity",[1],-13.3% [at 11.4 µM] (inactive)
same,"activity change, negative = inhibition",[2],-22% [at 11.4 µM] (inactive)
same,"activity change, negative = cytotoxicity",[3],-2.88% [at 11.4 µM] (inactive)
same,"activity change, negative = cytotoxicity",[4],-0.915% [at 11.3 µM] (inactive)
same,"activity change, negative = inhibition",[5],-19.2% [at 11.3 µM]
CC(C)OC(=O)[C@H](C)N[P@@](=O)(OC[C@H]1O[C@@H](n2ccc(=O)[nH]c2=O)[C@](C)(F)[C@@H]1O)Oc1ccccc1,Potency,[1],inactive
same,Potency,[2],inactive
same,Potency,[3],inactive
same,Potency,[4],inactive
same,"activity change, negative = inhibition",[5],-25.3%
COc1cc(C[C@@H]2NCCc3cc(O)c(O)cc32)cc(OC)c1OC,Potency,[1],inactive
same,Potency,[2],inactive
same,Potency,[3],inactive
same,Potency,[4],inactive
same,"activity change, negative = inhibition",[5],-18.7%
COc1c(O)cc2c(c1O)[C@H]1O[C@@H](CO)[C@H](O)[C@@H](O)[C@@H]1OC2=O,Potency,[1],inactive
same,Potency,[2],inactive
same,Potency,[3],inactive
same,Potency,[4],inactive
same,"activity change, negative = inhibition",[5],-14.9%
CCCCC[C@@H](O)CC[C@H]1[C@@H]2Cc3cccc(OCC(=O)O)c3C[C@@H]2C[C@@H]1O,Potency,[1],inactive
same,Potency,[2],inactive
same,Potency,[3],inactive
same,Potency,[4],inactive
same,"activity change, negative = inhibition",[5],-4.98%
CCOc1cc(C(CS(C)(=O)=O)N2C(=O)c3cccc(NC(C)=O)c3C2=O)ccc1OC (stereo not given),Potency,[1],inactive
same,Potency,[2],inactive
same,Potency,[3],inactive
same,Potency,[4],inactive
same,"activity change, negative = inhibition",[5],-21.8%
Cc1ccc([C@@H]2O[C@H](CO)[C@@H](O)[C@H](O)[C@H]2O)cc1Cc1ccc(-c2ccc(F)cc2)s1,Potency,[1],inactive
same,Potency,[2],inactive
same,Potency,[3],inactive
same,Potency,[4],inactive
same,Potency,[5],17.8 µM (active)
CS(=O)(=O)Nc1cc2occ(NC=O)c(=O)c2cc1Oc1ccccc1,Potency,[1],inactive
same,Potency,[2],inactive
same,Potency,[3],inactive
same,Potency,[4],inactive
same,"activity change, negative = inhibition",[5],-19.1% and -29.3%
CC[C@H](C)C1NC(=O)[C@H](Cc2ccc(O)cc2)NC(=O)[C@@H](N)CSSC[C@@H](C(=O)N2CCC[C@H]2C(=O)N[C@@H](CC(C)C)C(=O)NCC(N)=O)NC(=O)[C@H](CC(N)=O)NC(=O)[C@H](CCC(N)=O)NC1=O (stereo not given in full),Potency,[1],inactive
same,Potency,[2],inactive
same,Potency,[3],inactive
same,Potency,[4],inactive
same,"activity change, negative = inhibition",[5],-27.2%
CCC[C@@H]1C[C@@H](C(=O)N[C@@H](C2O[C@H](SC)[C@H](O)[C@@H](O)[C@H]2O)[C@H](C)Cl)N(C)C1 (stereo not given in full),Potency,[1],inactive
same,Potency,[2],inactive
same,Potency,[3],inactive
same,Potency,[4],inactive
same,Potency,[5],inactive
Cc1[nH]cnc1C[C@H]1CCc2c(C)c3ccccc3n2C1=O,Potency,[1],inactive
same,Potency,[2],inactive
same,Potency,[3],inactive
same,Potency,[4],inactive
same,"activity change, negative = inhibition",[5],-26.5%
C[N@+]12CCCC[C@@H]1CCC(=C(c1cccs1)c1cccs1)C2,Potency,[1],inactive
same,Potency,[2],inactive
same,Potency,[3],inactive
same,Potency,[4],inactive
same,"activity change, negative = inhibition",[5],-20.7%
Cc1ccc(S(=O)(=O)O)cc1,Potency,[1],inactive
same,Potency,[2],inactive
same,Potency,[3],inactive
same,Potency,[4],inactive
same,"activity change, negative = inhibition",[5],-13.7%
NS(=O)(=O)c1cc2c(cc1Cl)NC(Cc1ccccc1)NS2(=O)=O (stereo not given),Potency,[1],inactive
same,Potency,[2],inactive
same,Potency,[3],inactive
same,Potency,[4],inactive
same,"activity change, negative = inhibition",[5],-16.2%
CCCCC(CC)COc1ccc(-c2nc(-c3ccc(OC)cc3)nc(-c3ccc(OCC(CC)CCCC)cc3O)n2)c(O)c1 (stereo not given),"activity change, negative = cytotoxicity",[1],-14.4% [at 5.34 µM] (inactive)
same,"activity change, negative = inhibition",[2],-1.24% [at 5.34 µM] (inactive)
same,"activity change, negative = cytotoxicity",[3],-1.62% [at 5.34 µM] (inactive)
same,"activity change, negative = cytotoxicity",[4],-8.22% [at 5.25 µM] (inactive)
same,outcome,[5],inactive [at 5.25 µM]
CO/N=C(/C(=O)N[C@@H]1C(=O)N2C(C(=O)O)=C(CSC(=O)c3ccco3)CS[C@H]12)c1csc(N)n1,Potency,[1],inactive
same,Potency,[2],inactive
same,Potency,[3],inactive
same,Potency,[4],inactive
same,"activity change, negative = inhibition",[5],-26.3%
O=C(O)c1cc2ccccc2c(Cc2c(O)c(C(=O)O)cc3ccccc23)c1O,Potency,[1],inactive
same,Potency,[2],inactive
same,Potency,[3],inactive
same,Potency,[4],inactive
same,Potency,[5],inactive
NC(=O)[C@@H]1C[C@]2(NC(=O)NC2=O)c2cc(F)ccc2O1,Potency,[1],inactive
same,Potency,[2],inactive
same,Potency,[3],inactive
same,Potency,[4],inactive
same,"activity change, negative = inhibition",[5],-14.3%
CC(C)CC(NC(=O)CNC(=O)C(Cc1ccc(O)cc1)NC(=O)C(CO)NC(=O)C(Cc1c[nH]c2ccccc12)NC(=O)C(Cc1cnc[nH]1)NC(=O)C1CCC(=O)N1)C(=O)NC(CCCN=C(N)N)C(=O)N1CCCC1C(=O)NCC(N)=O (stereo not given),Potency,[1],inactive
same,Potency,[2],inactive
same,Potency,[3],inactive
same,Potency,[4],inactive
same,"activity change, negative = inhibition",[5],-25.2%
